This note sets out measurements from PubChem BioAssay (NCI).

A short description of assay [1]: NCI Yeast Anticancer Drug Screen. Data for the rad50 strain (AID 155).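 Also: 0% = growth of vehicle-only cultures of the same strain.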 The settings on record: S. cerevisiae rad50 strain growth inhibition; at 50.0 µM; stronger effect = higher value. The method in brief: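 DNA repair mutant yeast, compound exposure, growth read-out; inhibition is taken relative to vehicle.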
Assay [2] is described as follows: NCI Yeast Anticancer Drug Screen. Data for the mec2-1 strain (AID 157). The settings on record: S. cerevisiae mec2-1 strain, at 50.0 µM, stronger effect = higher value. The gist of the method:
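Yeast mec2-1 mutant treated with compound. Readout: growth inhibition vs vehicle controls.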

Assay [3] can be described thus: NCI Yeast Anticancer Drug Screen. Data for the sgs1 mgt1 strain (AID 161).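 Also: 0% = growth of cultures given vehicle only.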 The settings on record: S. cerevisiae sgs1 mgt1 strain, at 50.0 µM, stronger effect = higher value. The gist of the method:
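Read-out: growth inhibition vs vehicle controls. Cells: mutant yeast strain deficient in DNA damage repair.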

Assay [4] can be described thus: NCI Yeast Anticancer Drug Screen. Data for the cln2 rad14 strain (AID 165).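 Also: 0% = growth equal to vehicle treated cultures.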 The settings on record: S. cerevisiae cln2 rad14 strain, at 50.0 µM, stronger effect = higher value. The method in brief:
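cln2 rad14 yeast strain; compound exposure; growth inhibition read vs vehicle controls.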

Assay [5] can be described thus: NCI Yeast Anticancer Drug Screen. Data for the bub3 strain (AID 167). The settings on record: S. cerevisiae bub3 mutant strain, at 50.0 µM, stronger effect = higher value. The gist of the method: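 In this screen, a yeast mutant lacking normal mitotic checkpoint function is challenged with compound. Relative growth versus vehicle gives the inhibition value.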
The nature of assay [6]: NCI Yeast Anticancer Drug Screen. Data for the mlh1 rad18 strain (AID 175). The settings on record: S. cerevisiae mlh1 rad18 strain growth inhibition; at 50.0 µM; stronger effect = higher value. The gist of the method: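 Yeast w/ defined DNA-repair lesions; compound exposure; growth vs vehicle controls → % inhibition.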

About 79,000 compounds went through this panel and 15% of them were active in at least one assay; those are over-represented in the sample as a whole. Values without a mark were called inactive. Calls of active or inactive are those of the source. Rule as the data show it: active = growth inhibition above about 70%; inactive = the rest. Where a SMILES comes first, the peptide text is derived from it. [ ]: non-standard residue; d: D form. The star is where a group is joined. ξ: configuration not given here. NMeY = CN[C@@H](Cc1ccc(O)cc1)C(=O)O; Cbz = O=C(OCc1ccccc1)*; ξA = CC(N)C(=O)O

Regarding `O=C(CC(O)(C(F)(F)Cl)C(F)(F)Cl)c1cccc([N+](=O)[O-])c1`, the growth inhibition was 77.5% (active) in assay [1]; 62% in assay [2]; 81.5% (active) in assay [3]; 72.5% (active) in assay [4]; 61% in assay [5]; 95.8% (active) in assay [6].

`COc1ccccc1NC(=O)CC(=O)N1N=C(C)C(N=Nc2ccc(S(N)(=O)=O)cc2)C1=O` (stereo unspecified): the growth inhibition is 13.3% in assay [1]; -1.65% in assay [2]; -8.2% in assay [3]; 12.8% in assay [4]; 11% in assay [5]; 11.3% in assay [6].

For the compound `COc1ccc(NC(=O)CCC2=CC(=O)CC(c3ccccc3)O2)cc1` (stereo unspecified), the growth inhibition is 2.9% in assay [1]; 9.65% in assay [2]; 2.35% in assay [3]; 25.3% in assay [4]; -8.45% in assay [5]; -5.05% in assay [6].

With `COc1ccc(C[C@@H](C(=O)N[C@@H](C)C(N)=O)N(C)C(=O)[C@@H]2CCCN2C(=O)[C@H](CC(C)C)NC(=O)C(C)NC(=O)OCc2ccccc2)cc1` (stereo partly specified) (Cbz-[ξA]LP[NMeY](Me)A-NH2), the growth inhibition in assay [1] is 29.1%; in assay [2], 28.9%; in assay [3] it was -7.95%; in assay [4], -4%; in assay [5], -38.2%; in assay [6], -44.2%.

`CC(C)CC(CC(C)C)=NNC(N)=O`: the growth inhibition is 17.3% in assay [1]; 23% in assay [2]; 9.05% in assay [3]; 18.9% in assay [4]; 7% in assay [5]; 24.4% in assay [6].

As to `COc1ccccc1C(N)c1ccccc1` (stereo unspecified), the growth inhibition is -13.1% in assay [1]; -0.75% in assay [2]; 15.9% in assay [3]; 5.8% in assay [4]; -0.7% in assay [5]; 13.6% in assay [6].

Turning to `O=[N+]([O-])c1ccc(Cl)c(OCCBr)c1`, the growth inhibition in assay [1] was 0%; in assay [2], 3.15%; in assay [3], -2.05%; in assay [4] it was 1.15%; in assay [5], 31.9%; in assay [6], 9%.

As for `COC1CC(N=[N+]=[N-])C(OS(C)(=O)=O)C(C)O1` (stereo unspecified), the growth inhibition in assay [1] is -2.35%; in assay [2], 22.1%; in assay [3] it was 1.7%; in assay [4], 3.7%; in assay [5], -9%; in assay [6] it was 14.8%.

Consider `O=C(O)c1cc(=O)[nH]c(=S)[nH]1`, for which the growth inhibition in assay [1] was -18.6%; in assay [2] it was 5.65%; in assay [3] it was -19.5%; in assay [4], 8.05%; in assay [5], -9.25%; in assay [6], -15.6%.

Regarding `CC(=O)c1cc(C(C)=O)c(CC(=O)C(=O)Nc2cccc(C)c2C)nc1CC(=O)C(=O)Nc1cccc(C)c1C`, the growth inhibition is 2.9% in assay [1]; -6.3% in assay [2]; 16.5% in assay [3]; -19.2% in assay [4]; -9.6% in assay [5]; -18.5% in assay [6].

Regarding `c1ccc2c(c1)ccc1c3c(oc12)CCCC3`, the growth inhibition in assay [1] is -10.5%; in assay [2], -6.45%; in assay [3], -15.7%; in assay [4] it was -36.4%; in assay [5] it was 0.25%; in assay [6] it was -5.9%.

Consider `Cc1ccc(Cc2ccccc2C(=O)O)cc1`, for which the growth inhibition in assay [1] was -5.95%; in assay [2], 1.55%; in assay [3], -2.3%; in assay [4] it was -42.9%; in assay [5] it was -2.45%; in assay [6], -6.05%.

For `COC1(OC)C(c2ccc([N+](=O)[O-])cc2)C([N+](=O)[O-])C1(OC)OC` (stereo unspecified), the growth inhibition in assay [1] was -14.1%; in assay [2], -16.1%; in assay [3], -32%; in assay [4] it was -11.4%; in assay [5], -8.4%; in assay [6] it was -17.6%.

`CC1=NN(C(=O)c2ccc(Cl)cc2)C(=O)/C1=C/c1ccco1`: the growth inhibition in assay [1] is -8.85%; in assay [2], -28.9%; in assay [3], -22.6%; in assay [4], 9.25%; in assay [5], -2.7%; in assay [6], -24.1%.

`O=C(O)c1cnccn1`: the growth inhibition in assay [1] is 18.8%; in assay [2] it was 4.3%; in assay [3] it was 16.9%; in assay [4], 12.6%; in assay [5], 1.2%; in assay [6], 17.9%.

Regarding `O/N=C/c1nc2ccccc2s1`, the growth inhibition is 10.2% in assay [1]; 22.8% in assay [2]; -3.65% in assay [3]; -55.6% in assay [4]; -17.6% in assay [5]; 23.8% in assay [6].

On to `Clc1ccc(Cl)c2c(Br)cncc12`, for which the growth inhibition in assay [1] was 37.4%; in assay [2], 10.8%; in assay [3], 12.9%; in assay [4], 7.05%; in assay [5], 17.5%; in assay [6], 22.1%.

As for `CC1(C)CN(CCO)C(C)(C)CN1`, the growth inhibition in assay [1] was 30.6%; in assay [2], 16.3%; in assay [3], 14.9%; in assay [4], 15.8%; in assay [5], -19.8%; in assay [6] it was 2.5%.

In the case of `CCC1(C)N=C(C)C(C)S1` (stereo unspecified), the growth inhibition was -7.6% in assay [1]; -1.3% in assay [2]; -13.7% in assay [3]; 4.9% in assay [4]; -16.3% in assay [5]; 6.2% in assay [6].

For `[S-]c1n[n+](-c2ccccc2)c(-c2ccc(Cl)cc2)s1`, the growth inhibition was -2.05% in assay [1]; 5.8% in assay [2]; 7.75% in assay [3]; -3.65% in assay [4]; -4.85% in assay [5]; 0.45% in assay [6].

`Cc1ccccc1NCc1ccccc1[N+](=O)[O-]`: the growth inhibition in assay [1] was 23.9%; in assay [2] it was 11.1%; in assay [3], 14.8%; in assay [4], -28.6%; in assay [5], -14.6%; in assay [6], 18.9%.
